Measured values taken from ChEMBL document CHEMBL4888484, “Replenishing the malaria drug discovery pipeline: Screening and hit evaluation of the MMV Hit Generation Library 1 (HGL1) against asexual blood stage Plasmodium falciparum ,using a nano luciferase reporter read-out” (2022).
Out of some 150,000 compounds screened, about 540 (0.36%) showed an effect of 50% or more. This is one part of a sample in which strong results are shown more often than they occur.

Each compound was assayed on Plasmodium falciparum (assay: Primary screen in NF54 nanoGlo assay, in single point, at 2uM, 72h; a lower Z score goes with more inhibition). Conditions: timepoint 72 hour.
Type: functional, Erythrocyte

Row | Compound | % Inhibition | Z score
1 | c1ccc(CN2CC[C@H](N3CCOCC3)C2)cc1 | 3% | -0.34
2 | CNC(=O)[C@@H]1C[C@H](NCc2ccccc2F)CN1CC(c1ccccc1)c1ccccc1 | 9% | -1.28
3 | COc1cccc(Cl)c1CN[C@H]1CCCc2occc21 | -24% | 2.8
4 | COc1ccc(-c2cc(OC(F)(F)F)ccc2O)nn1 | -8% | 1.53
5 | NC(=O)c1ccccc1NC(=O)C1CCN(c2cc(C3CC3)ncn2)CC1 | 57% | -10.93
6 | Cc1ccsc1CN(CCN1CCOCC1)[C@H]1CCCNC1 | -5% | 0.7
7 | COc1ccc(C(=O)OCC(=O)Nc2cc(C3CC3)nn2-c2ccccc2)c(O)c1 | -7% | 1.34
8 | FC(F)(F)c1ccc(-c2nc(Cn3ccnn3)co2)cc1 | 89% | -0.03
9 | CN1CC[C@H](CN(C)Cc2ccc3cc(O)ccc3c2)C1 | 56% | -7.71
10 | CCS(=O)(=O)Nc1ccnn1[C@@H](C)C1CC1 | 3% | -0.45
11 | O=C1CN(Cc2nc(-c3ccccc3)nn2C2CCCCC2)CCN1 | -7% | 1.19
12 | CCc1cc(NC(=O)N[C@@H](C)c2nc(C(F)(F)F)no2)n(C)n1 | -7% | 1
13 | CCCN(CC(=O)N(Cc1ccco1)C[C@H]1CCCO1)C(=O)c1ccc(C)cc1 | -8% | 1.14
14 | O=C(NC[C@]12C[C@H]1COC21CCC1)c1ncoc1-c1ccon1 | 5% | -0.99
15 | Cc1cccc(N(CCC#N)C(=O)c2cc3ccccc3c(=O)[nH]2)c1 | -18% | 1.68
16 | CCc1nc2cc(N3CCC(C(=O)N[C@@H](C)CC)CC3)cnc2nc1CC | -9% | 1.42
17 | CC(=O)Nc1ccc2nc(N3CCC(C(=O)N4CCC(N5CCCCC5)CC4)CC3)cc(C)c2c1 | 10% | -1.6
18 | O=C1N[C@H]2C[C@@H](C(=O)NC[C@H]3O[C@H](CCOc4ccccc41)CC[C@@H]3O)N(Cc1ccc3c(c1)OCO3)C2 | 26% | -2.92
19 | C[C@@H](CO)N(C)S(=O)(=O)[C@H]1C[C@@H]1c1ccc(Br)cc1 | 1% | -0.19
20 | O=C1c2ccccc2C(=O)N1Cc1nc(-c2cccnc2)no1 | -9% | 1.34
21 | COc1ccc(Cl)cc1C(=O)N[C@H]1CCc2nn(C)c(=O)cc2C1 | -18% | 3.11

Row | Compound | % Inhibition | Z score
22 | CC1(C)C2CCC(C2)C1CC1OCC(C[N+]2(Cc3ccccc3)CCCCC2)O1 (centres undefined) | -7% | 1.37
23 | O=C1NC(=O)c2ccc3c4c(ccc1c24)C(=O)N(c1ccccc1)C3=O | 73% | -8.98
24 | CCc1ccccc1Nc1c2c(nc3ccccc13)CCCC2 | 9% | -1.19
25 | COc1cc(=O)n2c(c1C(=O)NC1CCN(Cc3ccccc3)CC1)CCCCC2 | -8% | 0.91
26 | Cc1c(C)c2ccc(NC(=O)c3cc4ccccc4o3)cc2[nH]c1=O | 93% | -7.22
27 | COCc1ccc(CNCc2cc3cc(Cl)c(Cl)cc3[nH]2)cc1 | -13% | 1.44
28 | CNC(=O)[C@@H]1CCCN1C(=O)CNC(=O)c1cccc2c1OCC2 | -5% | 0.71
29 | Cc1cc(C(=O)N[C@H]2CCOC[C@@H]2OCc2ccccc2)c(C)n1C | 8% | -1.34
30 | O=C1CC[C@H](C(=O)N2CCCCO2)CN1CCN1CCOCC1 | -15% | 1.87
31 | O=C(Nc1[nH]c(=O)ncc1F)c1coc(-c2ccccc2)n1 | 80% | -14.59
32 | CNC(=O)CCCN(C)c1ccnc2cc(Br)cnc12 | -9% | 1.06
33 | Cc1n[nH]c(C(=O)N2CCCCCC2)c1Br | 3% | -0.33
34 | CCc1cccc2c(C3=CCN(C(=O)Nc4cn[nH]c4)CC3)c[nH]c12 | -8% | 1.44
35 | Cn1nccc1[C@@H](O)CNC(=O)C1(c2cccnc2)CC2(CCC2)C1 | -8% | 1.59
36 | Cc1cnccc1NCCNCc1cccc(O)c1Cl | 88% | -13.09
37 | O=C(NCCn1ccnc1)c1[nH]nc(C2CC2)c1Cl | -9% | 1.61
38 | Oc1ccccc1CNc1cccc2c[nH]nc12 | -4% | 0.68
39 | COc1cc(C(c2c(C)n(C)n(-c3ccccc3)c2=O)c2c(C)n(C)n(-c3ccccc3)c2=O)c(Br)c(Br)c1OCc1ccccc1 | 35% | -0.45
40 | O=c1nc2n(nc1-c1ccccc1)C1(CCCCC1)Nc1ccccc1-2 | -10% | 1.25
41 | Cc1noc(C)c1S(=O)(=O)NC1(C(=O)Nc2ccsc2)CCCC1 | -8% | 1.08
42 | Cc1ccc(S(=O)(=O)c2c(NC(=O)c3ccco3)n(C3CCCCC3)c3nc4ccccc4nc23)cc1 | -11% | 1.85
